Experimental data reported in PubChem BioAssay (NCI).
“And” between values parts separate entries of the source, which are not always exact repeats. Identical values can stand only once. This is part of a sample that, as a whole, favours compounds with a hit. Of some 83,000 tested, about 20% had one in any assay.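 Activity criterion: percent growth below 10, measured after cells in 96-well plates were exposed to a single compound concentration for 48 hours.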 The source made the active and inactive calls.

What follows are compounds tested on HL-60(TB) leukemia (assay: NCI-60 one-dose screen, 48 h (100 = growth as untreated, 0 = no growth, -100 = all killed)). Details: 10 µM unless noted.

Row | SMILES | growth
1 | CN1[C@@H]2CC[C@H]1/C(=C\c1ccccc1)C(=O)/C2=C/c1ccccc1 | 37% (inactive)
2 | O=C1C(=O)c2ccccc2C(O)=C1CC=C(Cl)Cl | 31.3% (inactive) and 44.6% (inactive)
3 | Cc1ccc(-c2nnc(COc3ccc(-c4nnc(N)s4)cc3)o2)cc1 | 96.4% (inactive)
4 | O=C(O)c1ccc(-c2nn(-c3ccc(C(=O)O)cc3)cc2/C=N/Nc2c(F)c(F)cc(F)c2F)cc1 | 96.5% (inactive)
5 | CCOC(=O)c1cc(C)[nH]c(=O)c1C#N | 121% (inactive)
6 | COc1cc(-c2cc(-c3cc4c([nH]c5ccccc54)c(-c4cc(OC)c(OC)c(OC)c4)n3)cc(-c3ccccc3)n2)cc(OC)c1OC | 30.9% (inactive)
7 | O=C1CCN(Cc2ccccc2)C(=S)N1 | 86.8% (inactive) and 113% (inactive)
8 | COc1cc(Nc2ccnc3ccc(Br)cc23)cc(OC)c1OC | 24.8% (inactive)
9 | O=C(/C=C/c1cccc2ccccc12)c1ccc(NC(=O)c2ccccc2CN2C(=O)c3ccccc3C2=O)cc1 | 44% (inactive)
10 | COc1cc(C(=O)c2ccccc2C(=O)O)c(OC)c2c1CCCC2 | 36.8% (inactive) and 97.1% (inactive)
11 | C/C(=N\N=C(/C)c1cccc([N+](=O)[O-])c1)c1cccc([N+](=O)[O-])c1 | 125% (inactive)
12 | COc1ccc(-n2nc(C(=O)Nc3ccc(F)cc3)nc2-c2cc(OC)c(OC)c(OC)c2)cc1 | 91.5% (inactive)
13 | COc1ccc(-c2cc(-c3cc(OC)ccc3OC)nc(SCC(=O)c3ccccc3)c2C#N)cc1 | 98.4% (inactive)
14 | CCC1=C[C@@H]2C[C@]3(C(=O)OC)c4[nH]c5ccccc5c4CC[N@+](CC(=O)Nc4cc5c(cc4OC)N(C)[C@H]4[C@@](O)(C(=O)OC)[C@H](OC(C)=O)[C@]6(CC)C=CCN7CC[C@]54[C@@H]76)(C2)[C@H]13 | 116% (inactive)
15 | COc1cc2nc(N3CCN(C(=O)C4COc5ccccc5O4)CC3)nc(N)c2cc1OC (centres undefined) | 104% (inactive) and 103% (inactive) and 99.9% (inactive)
16 | N#CC1=C(c2ccc(Cl)cc2)Nc2c(c(-c3ccc(Cl)cc3)nn2-c2ccccc2)C12C(=O)Nc1ccc(Cl)cc12 (centres undefined) | 15.2% (inactive)
17 | CO/N=C(/C)c1ccc(NC(=O)CSc2nnc(-c3ccncc3)n2-c2ccccc2)cc1 | 86% (inactive)
18 | CCCCCC(=O)N1c2ccccc2NC2=C(C(=O)CC(c3ccc(OC)c(OC)c3)C2)C1c1ccc(C(F)(F)F)cc1 (centres undefined) | 45.4% (inactive)
19 | O=C1/C(=C/c2ccc([N+](=O)[O-])cc2)Oc2ccc(O)cc21 | 86.1% (inactive)
20 | COc1ccc(/C=C(\C#N)c2ccccc2)cc1 | 95.8% (inactive)

Row | SMILES | growth
21 | NCCCOc1cc2ccccc2cc1C(=O)NCCCOc1cc2ccccc2cc1C(=O)Nc1ccc(Cl)cc1O | -62% (active)
22 | CNC(=O)c1cc(Oc2ccc(NC(=O)Nc3ccc(Cl)c(C(F)(F)F)c3)cc2)ccn1 | -35.3% (active) and 23.3% (inactive)
23 | COc1c(N)c2c(c([N+](=O)[O-])c1OC)C(=O)OC2 | 95.3% (inactive)
24 | O=C(N/N=C/c1cc(Cl)ccc1O)C(=O)N/N=C/c1cc(Cl)ccc1O | 46.1% (inactive)
25 | O/N=C/c1ccc(O)cc1O | 96.9% (inactive)
26 | CC(=O)O[C@H]1C(=O)[C@@]2(C)C([C@H](OC(=O)c3ccccc3)[C@]3(O)C[C@H](OC(=O)[C@H](O)[C@@H](NC(=O)c4ccccc4)c4ccccc4)C(C)=C1C3(C)C)[C@]1(OC(C)=O)CO[C@@H]1C[C@@H]2O (some centres undefined) | 9.14% (active)
27 | C=C1C(=O)O[C@H]2[C@H]1CC/C(COC(=O)NCc1cc3ccccc3[nH]1)=C\CC[C@@]1(C)O[C@@H]21 | -51.4% (active)
28 | COc1ccc(-c2nc3c(c(-c4ccccc4)nn3-c3ccccc3)c(-c3ccc(N4CCOCC4)cc3)c2C#N)cc1 | 101% (inactive)
29 | O=C(Nc1ccc(-n2ccc3c(NC(=O)c4ccccc4)nccc32)cc1)c1ccc(N2CCOCC2)c(C(F)(F)F)c1 | 24.8% (inactive)
30 | CCCCCCCCCCCC[n+]1ccc(C(N)=O)cc1 | -26.3% (active)
31 | CN1C(=O)/C(=C/c2nc(-c3cccc(F)c3)n3ccccc23)c2ccccc21 | 92.6% (inactive)
32 | O=C1Nc2ccc(F)cc2/C1=C\c1c(-c2ccccc2)nc2ccccn12 | 56.4% (inactive)
33 | N/C(=N\C(N)=N\c1nc2ccccc2s1)c1cccc(Br)c1 | 95.4% (inactive)
34 | O=C1Nc2cc(-c3ccncc3)ccc2/C1=C/c1ccc[nH]1 | 99.9% (inactive)
35 | CC1(C)OC(=O)CC1=O | 91.5% (inactive)
36 | CC1(C)CCC(S(=O)(=O)c2ccc3c(c2)/C(=N\O)c2cc(S(=O)(=O)N4CCC(O)(c5cccc(C(F)(F)F)c5)CC4)ccc2-3)CC1 | -67.5% (active)
37 | O=C(Cc1ccccc1)NC(c1ccc(Cl)cc1)c1c(O)ccc2ccccc12 (centres undefined) | 7.2% (active)
38 | Nc1nc(N)c(C=Nc2ccc(Br)cc2)c(Nc2ccc(Br)cc2)n1 | 90% (inactive)
39 | O=c1cc(/C=N\Nc2nc(-c3ccc(Cl)cc3Cl)cs2)c2cc(Cl)ccc2o1 | 92.3% (inactive)
